Assay results from PubChem BioAssay (NCI).
“And” between values parts separate entries of the source, which are not always exact repeats. Identical values can stand only once. About 83,000 compounds went through this panel and 20% of them were active in at least one assay; those are over-represented in the sample as a whole.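 96-well plates, one dose, 48 hours. Percent growth reported; active if below 10.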 The source made the active and inactive calls.

Key:
Experiment in all cases: NCI-60 one-dose screen, 48 h (100 = growth as untreated, 0 = no growth, -100 = all killed)
Settings in all cases: 10 µM unless noted
[1] = tested on: HCT-15 colon
[2] = tested on: HT29 colon
[3] = tested on: SNB-19 CNS
[4] = tested on: U251 CNS
[5] = tested on: PC-3 prostate
[6] = tested on: SK-MEL-5 melanoma
[7] = tested on: UACC-62 melanoma
[8] = tested on: LOX IMVI melanoma
[9] = tested on: SK-MEL-28 melanoma
[10] = tested on: SK-MEL-2 melanoma
[11] = tested on: EKVX NSCLC
[12] = tested on: SN12C renal
[13] = tested on: UO-31 renal
[14] = tested on: TK-10 renal
[15] = tested on: ACHN renal
[16] = tested on: CAKI-1 renal
[17] = tested on: A498 renal
[18] = tested on: CCRF-CEM leukemia
[19] = tested on: MOLT-4 leukemia
[20] = tested on: SNB-75 CNS

C/C(=N\NC(=O)c1ccncc1)c1ccccc1O
growth [1]: 22.8% (inactive) and 23.3% (inactive) | growth [2]: 29.7% (inactive) and 29.1% (inactive) | growth [3]: 47.8% (inactive) and 46.6% (inactive) | growth [4]: 33.8% (inactive) and 33.4% (inactive) | growth [5]: 44.4% (inactive) and 35.8% (inactive) | growth [6]: 38.7% (inactive) and 50% (inactive) | growth [7]: 22% (inactive) and 30.6% (inactive) | growth [8]: 22.5% (inactive) and 10.9% (inactive) | growth [9]: 52.4% (inactive) and 63.1% (inactive) | growth [10]: 75.3% (inactive) and 18.8% (inactive) | growth [11]: 16.5% (inactive) and 31.5% (inactive) | growth [12]: 45.9% (inactive) and 46.9% (inactive) | growth [13]: 31.3% (inactive) and 20.6% (inactive) | growth [14]: 34.7% (inactive) and 37.4% (inactive) | growth [15]: 26.3% (inactive) and 26.5% (inactive) | growth [16]: 10.4% (inactive) | growth [17]: 68.9% (inactive) | growth [18]: 16% (inactive) and 15.8% (inactive) | growth [19]: 7.82% (active) and 10.7% (inactive)

O=C(N/N=C/c1ccc2c(c1)OCO2)c1ccncc1
growth [1]: 106% (inactive) and 104% (inactive) | growth [2]: 101% (inactive) and 105% (inactive) | growth [3]: 111% (inactive) and 103% (inactive) | growth [4]: 104% (inactive) | growth [5]: 104% (inactive) and 88.5% (inactive) | growth [6]: 105% (inactive) | growth [7]: 91.3% (inactive) and 97.5% (inactive) | growth [8]: 97.4% (inactive) and 101% (inactive) | growth [9]: 103% (inactive) and 106% (inactive) | growth [10]: 110% (inactive) and 108% (inactive) | growth [11]: 104% (inactive) and 101% (inactive) | growth [12]: 94.4% (inactive) and 98.4% (inactive) | growth [13]: 82.8% (inactive) and 79.4% (inactive) | growth [14]: 91.2% (inactive) and 111% (inactive) | growth [15]: 107% (inactive) and 103% (inactive) | growth [16]: 97.2% (inactive) and 97.5% (inactive) | growth [17]: 98% (inactive) and 94% (inactive) | growth [18]: 113% (inactive) and 101% (inactive)

O=C1c2c(O)cc(O)cc2OC(c2ccc(O)c(O)c2)C1O (configuration not stated)
growth [1]: 108% (inactive) | growth [2]: 110% (inactive) | growth [20]: 96.1% (inactive) | growth [4]: 102% (inactive) | growth [5]: 96.4% (inactive) | growth [6]: 104% (inactive) | growth [7]: 106% (inactive) | growth [9]: 108% (inactive) | growth [10]: 105% (inactive) | growth [11]: 119% (inactive) | growth [14]: 104% (inactive) | growth [15]: 105% (inactive) | growth [16]: 118% (inactive) | growth [17]: 107% (inactive) | growth [18]: 97.7% (inactive) | growth [19]: 107% (inactive)

CCCCCn1sc(=O)n(Cc2ccc(CNC(=O)C(C)c3ccc(CC(C)C)cc3)cc2)c1=O (configuration not stated)
growth [1]: 101% (inactive) and -35% (active) | growth [2]: 112% (inactive) and -52.1% (active) | growth [3]: 98.7% (inactive) and 43.3% (inactive) | growth [4]: 87.4% (inactive) and 8.32% (active) | growth [5]: 93.7% (inactive) and -64.4% (active) | growth [6]: 101% (inactive) and -89.2% (active) | growth [7]: 96.9% (inactive) and -65.1% (active) | growth [8]: 104% (inactive) and -92.7% (active) | growth [9]: 107% (inactive) and -52.5% (active) | growth [10]: 106% (inactive) and -18.6% (active) | growth [11]: 96.9% (inactive) and -65.7% (active) | growth [12]: 95.3% (inactive) and -52.9% (active) | growth [13]: 85.8% (inactive) and -100% (active) | growth [14]: 106% (inactive) and -86.8% (active) | growth [15]: 92.4% (inactive) and -100% (active) | growth [16]: 91.2% (inactive) and -73% (active) | growth [17]: 113% (inactive) and 40% (inactive) | growth [18]: 95.8% (inactive) and 2.99% (active) | growth [19]: 101% (inactive) and -4.68% (active)
